This note sets out measurements from PubChem BioAssay AID434973 (Sanford-Burnham Center for Chemical Genomics, 2010).

Screen size: about 330,000 compounds; about 4,900 (1.5%) were called active.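 Rule for the calls: active = inhibition above about 50% at the single test dose (limit read from the data); inactive = the rest.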 Shown is part of a subset that was picked to be rich in actives.

The assay has as its target Sentrin-specific protease 7 (Homo sapiens) (UniProt Q9BQF6). Briefly: SENP7 protease inhibitors, primary screen, biochemical, luminescence, uHTS (AID 434973).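 Note: plate controls were DMSO with enzyme for no effect and no enzyme buffer wells for full effect.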 Conditions: recombinant SENP7, Z-RLRGG-aminoluciferin luminescence, 40 min; at 5 µM; active compounds read high.
The inhibition is the relative decrease from the control value, in per cent. In the case of `O=C(O)/C=C/c1ccc2c(c1)OCCO2`, the inhibition was 2.14% (inactive).

In the case of `N/C(=N\OC(=O)/C=C/c1ccccc1)c1ccc(Br)cc1`, the inhibition is 9.06% (inactive).

As to `Cn1c(Nc2cccc(Cl)c2)nc2ccccc21`, the inhibition was 4.17% (inactive).

Consider `COC(=O)c1ccc(NC(=O)CSc2nnc(Cc3cccn3C)n2-c2ccc(F)cc2)cc1`, for which the inhibition is 9.96% (inactive).

In the case of `C/C(CC(=O)Nc1ccc(N(C)C)cc1)=N\NC(=O)c1ccccc1F`, the inhibition is -1.56% (inactive).

With `Cc1ccc(Nc2ncnc3c2cnn3C)c(C)c1`, the inhibition is -0.763% (inactive).

Regarding `CC[N+]1(CC)CC2=Cc3ccccc3CC2C1` (stereo not drawn), the inhibition was 5.4% (inactive).

Turning to `CCCCC(CC)C(=O)Nc1ccc(Cl)cn1` (stereo not drawn), the inhibition is -1.33% (inactive).

As to `O=C(Nc1nnc(-c2ccccc2)o1)c1cccc(S(=O)(=O)N2CCOCC2)c1`, the inhibition was -5.26% (inactive).

As for `O=C(c1ccc(=O)oc1)N1CCC(C(O)(c2ccccc2)c2ccccc2)CC1`, the inhibition is -5.43% (inactive).

For the compound `CC1CN(/C=C/C(=O)C(F)(F)F)CC(C)O1` (stereo not drawn), the inhibition was 1.13% (inactive).

`CC(=O)C1C(c2ccc(Cl)cc2)c2c(n[nH]c2C)CC1(C)O` (stereo not drawn): the inhibition is -1.26% (inactive).

As for `O=C(O)/C=C/C(=O)NNc1ccc([N+](=O)[O-])cc1`, the inhibition was 81.7% (active).

In the case of `CCOc1ccc2nc(C(=O)N3CCCC(C)C3)sc2c1` (stereo not drawn), the inhibition was 67.4% (active).

For `CNC(=O)c1sc(NCc2ccccc2OC)nc1C`, the inhibition was 6.9% (inactive).

Take `COc1ccc2cc(C(=O)C3CCCN(C(=O)c4sc(C)nc4C)C3)ccc2c1` (stereo not drawn): the inhibition is -3.44% (inactive).

Take `CC(=O)c1cccc(NC(=O)COc2ccc(S(=O)(=O)N3CCOCC3)cc2)c1`: the inhibition is 3.63% (inactive).

For the compound `Cc1ccc(C(=O)O/N=C(\N)c2ccccn2)cc1Cl`, the inhibition was 95.8% (active).

Take `C=CCNC(=S)N1CCN(CCN=Cc2c(C)[nH]n(-c3ccc([N+](=O)[O-])cc3)c2=O)CC1`: the inhibition is 87.2% (active).

`COc1cccc(NC(=O)CN(C)CC(=O)Nc2ccc3c(c2)CCC3)c1`: the inhibition was 10.1% (inactive).

`COc1ccc2nc(Nc3nc4cc5c(cc4s3)OCCO5)sc2c1`: the inhibition is 52.6% (active).

Regarding `Cc1ccccc1C(=O)NC(=S)Nc1ccc(N2CCN(C(=O)c3ccccc3)CC2)cc1`, the inhibition is -6.96% (inactive).

Regarding `Cc1nonc1NC(=O)c1oc2ccccc2c1C`, the inhibition is -17.1% (inactive).

On to `CCN(CC)CCCNC(=O)COc1ccc2oc3c(c2c1)CCCC3`, for which the inhibition is 3.16% (inactive).

Regarding `CSCCC(NC(=O)C1CCC(C)CC1)C(=O)NCc1ccco1` (stereo not drawn), the inhibition is 0.735% (inactive).

`COc1ccc(OC)c(CNC(=O)c2cc(=O)[nH]c3ccc(S(=O)(=O)N4CCCC4)cc23)c1`: the inhibition was 0.442% (inactive).

As to `COc1cc(C(=O)NCc2nnc(SCC(=O)Nc3nc4ccc(C)cc4s3)o2)cc(OC)c1OC`, the inhibition is 3.97% (inactive).

As to `CC(C)c1ccc(NC(=O)CCN2C(=O)c3ccc([N+](=O)[O-])cc3C2=O)cc1`, the inhibition is -0.0494% (inactive).

For the compound `CC(C)CCNC(=O)c1ccc2c(Cl)c3c(nc2c1)CCC3`, the inhibition was 84.1% (active).

`O=C(c1ccc(CSc2ccccc2)cc1)N1CCCCCC1`: the inhibition is 72.6% (active).

As to `CC(OC(=O)c1ccc2ccccc2n1)C(=O)c1ccccc1` (stereo not drawn), the inhibition was 55.8% (active).

With `O=S(=O)(NCC1CC1)c1ccc(F)c(Cl)c1`, the inhibition was 2.72% (inactive).

As to `CCOc1ccc(Oc2nc(C)cc(OC)n2)nn1`, the inhibition was -1.32% (inactive).

For the compound `O=C(OCc1ccccc1F)c1ccc2c(c1)OCCO2`, the inhibition was 84.2% (active).

Take `CCCOc1ccc(C(=O)NCCc2ccccc2)cc1`: the inhibition is 78.1% (active).

On to `COc1ccccc1N(CC(=O)N/N=C(\C)c1ccccc1O)S(=O)(=O)c1ccc(C)cc1`, for which the inhibition was 3.18% (inactive).

As for `c1ccc(-c2cc(-c3ccccc3)[nH]n2)cc1`, the inhibition was 54.4% (active).

As for `Cc1cc(O)c(NC(=O)c2ccc(C)c([N+](=O)[O-])c2)cc1C`, the inhibition was -7.98% (inactive).

On to `O=C(c1ccccc1F)N(Cc1ccccc1)Cc1ccccc1`, for which the inhibition was -9.2% (inactive).

Regarding `O=S(=O)(Nc1ccc2nc(N3CCOCC3)sc2c1)c1ccccc1`, the inhibition is -7.76% (inactive).

In the case of `O=c1oc2ccccc2cc1-c1cn(-c2ccccc2)c(=S)[nH]1`, the inhibition was 99.2% (active).

Take `O=C(/C=C/c1ccc2c(c1)OCO2)NCc1ccc(F)cc1`: the inhibition is -2.53% (inactive).

Regarding `CN(CCC(=O)Nc1cc(S(=O)(=O)N(C)C)ccc1Cl)CC(=O)Nc1ccc(F)cc1`, the inhibition was 4.2% (inactive).

Take `O=C(Nc1ccc2c(c1)OCCO2)c1ccoc1`: the inhibition was -0.659% (inactive).

With `O=C(CNC(=O)OCc1ccccc1)NC1CCCCNC1=O` (stereo not drawn), the inhibition is 4.12% (inactive).

Consider `Cc1ccc(CN2CCN(/N=C/c3cccnc3)CC2)c(C)c1`, for which the inhibition was 4.31% (inactive).

`O=C(Nc1cccc(NC(=O)c2ccccc2[N+](=O)[O-])c1)c1ccccc1Cl`: the inhibition is 6.18% (inactive).

Turning to `COc1cccc(C(=O)Nc2nnc(S(=O)(=O)N3CCOCC3)s2)c1`, the inhibition is -5.71% (inactive).

As for `CC(C)C(=O)Nc1ccc(C(=O)NNC(=O)c2cccs2)cc1`, the inhibition is -0.683% (inactive).

Consider `Cc1ccc(/C=N/NC(=O)c2sccc2OCc2ccc(F)cc2)cc1`, for which the inhibition was -13.6% (inactive).

With `Cc1ccc(S(=O)(=O)Nc2nc3ccccc3nc2N2CCc3ccccc3C2)cc1`, the inhibition is 86.2% (active).

Take `CC(=O)c1sc(N/N=C\c2ccc(C)cc2)nc1C`: the inhibition is 17.2% (inactive).

Consider `Cc1ccc(NC(=O)CN2CCc3ccccc3C2)cc1`, for which the inhibition was -5.44% (inactive).

Take `CSc1ccccc1-c1nnc(-c2ccc(Cl)cc2)o1`: the inhibition was 28.1% (inactive).

With `CC(=O)Nc1ccc(S(=O)(=O)NCC2CCC(C(=O)NCCc3ccccc3)CC2)cc1` (stereo not drawn), the inhibition was 2.3% (inactive).

Regarding `Cc1nnc(NC(=O)/C=C/c2ccco2)s1`, the inhibition is -7.44% (inactive).

Consider `COc1ccc(S(=O)(=O)N2CCN(C(=O)c3cc(C)oc3C)CC2)cc1`, for which the inhibition was 3.33% (inactive).

With `CN(C)S(=O)(=O)c1cc(C(=O)Nc2ccn(C)n2)c(Cl)cc1Cl`, the inhibition is -0.713% (inactive).

As for `CC1CC(C)CN(CCC(=O)Nc2ccc3c(c2)CCC3)C1` (stereo not drawn), the inhibition was 5.5% (inactive).

Consider `CCOc1cc(/C=C/c2nc3ccccc3c(=O)[nH]2)cc(Br)c1OC`, for which the inhibition was -1.26% (inactive).

For `CC(C)c1c(C(=O)N/N=C/c2ccc(-c3ccccc3)cc2)nnn1-c1nonc1N`, the inhibition was 0.606% (inactive).

On to `O=C(c1ccc2nc(N3CCOCC3)sc2c1)N1CCN(c2ccc(Cl)cc2)CC1`, for which the inhibition was 0.5% (inactive).

Take `O=C(Nc1cccnc1Cl)c1cc(-c2ccccc2O)on1`: the inhibition was 52% (active).

On to `CCCc1cc(=O)oc2c(C)c(OCC(=O)N3CCC(C(=O)O)CC3)ccc12`, for which the inhibition is -6.34% (inactive).

Take `O=[N+]([O-])c1cccc(C2=NCCS2)c1`: the inhibition is -1.11% (inactive).

As to `COC(=O)[C@]1(Cc2ccccc2)N[C@H](CN(C)S(=O)(=O)c2ccc(F)cc2)[C@@H]2C(=O)N(Cc3ccccc3)C(=O)[C@@H]21`, the inhibition was 1.87% (inactive).

In the case of `C/C(=N\NC(=O)c1ccccc1F)c1ccccn1`, the inhibition is 64.2% (active).

For `COc1ccc(/C=C2\SC(=S)N(CC(=O)NNC(=O)c3ccncc3)C2=O)cc1`, the inhibition is 5.57% (inactive).
